Experimental data: PubChem BioAssay (NCI)
The panel holds about 83,000 compounds, 20% with a hit somewhere; the sample as a whole holds those more often.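 Compound tested at a single concentration for 48 hours in 96-well plates; a percent growth value below 10 was scored as active.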 A number with no mark means an inactive call. The source made the active and inactive calls.

Tests used:
Test in all cases: NCI-60 one-dose screen, 48 h (100 = growth as untreated, 0 = no growth, -100 = all killed)
Conditions in all cases: 10 µM unless noted
SR leukemia = tested on: SR leukemia
RPMI-8226 leukemia = tested on: RPMI-8226 leukemia
OVCAR-8 ovarian = tested on: OVCAR-8 ovarian
OVCAR-5 ovarian = tested on: OVCAR-5 ovarian
OVCAR-4 ovarian = tested on: OVCAR-4 ovarian
SK-OV-3 ovarian = tested on: SK-OV-3 ovarian
IGROV1 ovarian = tested on: IGROV1 ovarian
OVCAR-3 ovarian = tested on: OVCAR-3 ovarian
HS 578T breast = tested on: HS 578T breast
NCI/ADR-RES ovarian = tested on: NCI/ADR-RES ovarian
T-47D breast = tested on: T-47D breast
BT-549 breast = tested on: BT-549 breast
MDA-MB-435 melanoma = tested on: MDA-MB-435 melanoma
MCF7 breast = tested on: MCF7 breast
HCT-116 colon = tested on: HCT-116 colon
HCC-2998 colon = tested on: HCC-2998 colon
KM12 colon = tested on: KM12 colon
SW-620 colon = tested on: SW-620 colon

Compound	growth (SR leukemia)	growth (RPMI-8226 leukemia)	growth (OVCAR-8 ovarian)	growth (OVCAR-5 ovarian)	growth (OVCAR-4 ovarian)	growth (SK-OV-3 ovarian)	growth (IGROV1 ovarian)	growth (OVCAR-3 ovarian)	growth (HS 578T breast)	growth (NCI/ADR-RES ovarian)	growth (T-47D breast)	growth (BT-549 breast)	growth (MDA-MB-435 melanoma)	growth (MCF7 breast)	growth (HCT-116 colon)	growth (HCC-2998 colon)	growth (KM12 colon)	growth (SW-620 colon)
O=C(CSc1nnc(-c2cccs2)n1-c1ccccc1)Nc1ccccc1F	25.3%	88.7%	95.1%	100%	95.1%	96.4%	84.9%	86.9%	91.6%	49.2%	88.9%	89.2%	3.39% (active)	58.9%	83.7%	91.6%	61.5%	–
COc1cc(C(=O)c2cc(C(C)=O)c3c(C)cccn23)cc(OC)c1OC	96.5%	95.5%	106%	95.8%	90.8%	109%	97.6%	115%	90.7%	97.9%	81.8%	104%	97.3%	82.7%	95.1%	105%	96.5%	–
NC1C2CCC1CN(c1cnc(C(=O)Nc3cc(F)cc4cccnc34)cn1)C2 (stereo not drawn)	5.29% (active)	57%	86%	66.7%	18.5%	97.1%	16.3%	46.3%	68.8%	79.4%	34.2%	–	75.5%	3.24% (active)	15.8%	79.3%	–	25%
Cc1ccc2c(n1)C(=O)C(Cl)=C(Nc1ccc(C)c(C)c1)C2=O	28.1%	11.1%	67.2%	91.6%	-29% (active)	99.1%	-45.5% (active)	-21.4% (active)	32.8%	63.1%	3.29% (active)	–	-82.6% (active)	-60.5% (active)	12.2%	57.6%	51.9%	33.5%
C#CCn1cc(/C=N/Nc2nc(-c3ccc(Br)cc3)cs2)c2ccccc21	119%	110%	101%	97.4%	107%	91.1%	74.9%	108%	101%	101%	76.4%	–	106%	–	85.4%	116%	104%	98.7%
CC1=C(C)C(=O)C(Nc2ccc(C)c(C)c2)=C(Br)C1=O	43.6%	29.8%	100%	111%	55.1%	100%	90.9%	109%	97.4%	82.7%	41.6%	100%	103%	64.2%	34.7%	96.4%	99.8%	–
CN(C)S(=O)(=O)c1ccc(-c2nc(C(Cl)Cl)nc3cc(-c4ccc(F)cc4)nn23)cc1	8.24% (active)	7.75% (active)	2.7% (active)	18.3%	21.1%	0.219% (active)	0.61% (active)	8.15% (active)	20.3%	3.66% (active)	38%	–	6.53% (active)	15%	-0.738% (active)	8.78% (active)	7.53% (active)	4.42% (active)
O=C(Nc1cccc(C(F)(F)F)c1)N1CCN(c2cc(-c3cn(-c4ccccc4)nc3-c3cccc(O)c3)ccn2)CC1	27.6%	27.8%	31.4%	82.3%	24.9%	84.7%	43.3%	54.4%	53.5%	28.5%	-5.55% (active)	–	47.3%	25.3%	27.4%	86.3%	32%	52.3%
Cn1cc(-c2nnc(N)nc2-c2c[nH]c3ccc(Br)cc23)c2cc(Br)ccc21	78.4%	109%	104%	120%	98.6%	111%	107%	108%	91.4%	110%	88%	91.1%	93.7%	90.7%	98.8%	114%	99.4%	–
C#C[C@]1(O)CC[C@H]2[C@@H]3CC=C4c5sc(Nc6cccc(F)c6)nc5CC[C@]4(C)[C@H]3CC[C@@]21C	1.48% (active)	-31.8% (active)	43.8%	57.5%	44.5%	-10.6% (active)	49.8%	27.4%	-7.5% (active)	37.9%	29.9%	–	29.9%	0.863% (active)	2.09% (active)	42%	13.7%	8.9% (active)
CC(=C(c1ccc(OCCN(C)C)cc1)c1ccc(OCCN(C)C)cc1)c1ccc(Cl)cc1	-36.1% (active)	-42.7% (active)	-46.9% (active)	-69% (active)	-17.4% (active)	77.5%	-76.8% (active)	-55.5% (active)	-32.5% (active)	-49.8% (active)	-53.7% (active)	–	-82.8% (active)	-77.6% (active)	-65.1% (active)	-87.7% (active)	-65.2% (active)	-71.5% (active)
Cc1ccc(-c2cc3nc(C(Cl)Cl)nc(-c4ccc(S(=O)(=O)N(C)C)cc4)n3n2)cc1	68.7%	86.9%	65.5%	106%	94.3%	101%	95%	108%	105%	78.8%	93.8%	–	88.6%	74.2%	62.9%	91.7%	86.5%	83.1%
NCCNC(=O)c1cccc(COc2ccccc2NC(=O)c2cc(Cl)c(Cl)[nH]2)c1	8.2% (active)	101%	92.1%	96.8%	97.7%	111%	94.6%	109%	103%	101%	89.2%	–	101%	77.7%	86.1%	106%	101%	111%
COc1ccc(/C=N/NC(=O)CSc2nc(-c3cnccn3)cc(-c3cccs3)c2C#N)cc1OC	81.8%	70.5%	84.7%	104%	97.6%	120%	104%	99%	69.8%	96.6%	93.9%	38%	78.9%	53.7%	55.4%	47.3%	51.4%	–
CC(C)(O)c1cncc(-c2ccc3ncc(C#N)c(N4CCc5cc(F)c(Cl)cc54)c3c2)c1	11.8%	13.5%	11.1%	16.7%	-1.6% (active)	-22.1% (active)	-14.5% (active)	9.12% (active)	-28% (active)	14.8%	2.88% (active)	2.34% (active)	17.9%	–	24.8%	18.7%	34.3%	–
COc1ccc(C(=O)c2c(N)c(C#N)cn2-c2ccc(Cl)cc2Cl)cc1	92.1%	101%	94.6%	93.9%	103%	117%	101%	106%	90.9%	86.7%	92.9%	111%	97.4%	99.4%	97.7%	103%	102%	–
NC(=O)c1c(NC(=O)c2ccc(C(F)(F)F)cc2)sc2c1CCC(=O)C2	1.33% (active)	-30.3% (active)	9.01% (active)	9.87% (active)	-66.9% (active)	37.5%	16.2%	-17.2% (active)	19.4%	0.891% (active)	-28.9% (active)	–	-8.14% (active)	5.66% (active)	3.88% (active)	32.3%	3.34% (active)	-17.5% (active)
CCOC(=O)C1=C(C)NC(C)=C(C(=O)OC(C)C)C1c1cccc(C#N)c1 (stereo not drawn)	90.9%	108%	103%	99.1%	104%	132%	103%	105%	98%	95%	95.1%	–	104%	94.5%	94%	104%	98%	99.2%
